The test system of assay [1] is Human papillomavirus type 1a protein E7 (residues 44-93). As to the kind of experiment: HPV1a E7 fragment binders on microarrays, primary screen, biochemical, small-molecule microarray, residues 44-93, 635 nm fluorescence (AID 1108).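 Further: E7 fragment applied at 1 µg/mL in TBST for 1 h at 4 C; score combines spot fluorescence with its signal to noise ratio.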 The note with it: small-molecule microarray binding, fluorescence 635 nm; higher = more signal.
The nature of assay [2]: modulators of HCV replicon luciferase signal, primary screen, HCV replication inhibitor project, Huh7 cells, luciferase reporter (AID 1109).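 Further: huh7 hepatoma cells harbouring a luciferase neomycin HCV replicon reporter; luciferase luminescence as measure of HCV replicon replication; test concentration not given here.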 The settings on record: 48 h, higher = more signal. (Replicon systems follow genome replication, usually without infectious particles.)
The target in assay [3] is Left-right determination factor 2 (Homo sapiens) (UniProt O00292). As to the kind of experiment: LEFTY2 binders on small-molecule microarrays, primary screen, biochemical, small-molecule microarray, 635 nm fluorescence scan (AID 1110). The note with it: LEFTY2 binding, higher = more signal.
For assay [4], the target named is Calmodulin-1 (Homo sapiens) (UniProt P0DP23). As to the kind of experiment: CALM1 binders on microarrays, EGTA buffer, profiling panel, biochemical, small-molecule microarray, Cy5-labelled CALM1 (AID 1111).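 Further: labelled calmodulin applied in Tris saline Tween buffer holding calcium plus EGTA and DTT.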 The note with it: Cy5-CALM1 binding fluorescence, higher = more signal.
Assay [5] has the same target. As to the kind of experiment: calcium-bound CALM1 binders on microarrays, profiling panel, artefact control for SMM control-protein annotation, biochemical, small-molecule microarray, Cy5-labelled CALM1, plus calcium (AID 1112).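 Further: score merges spot fluorescence with signal to noise from triplicate slides.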 The settings on record: Cy5-CALM1 binding fluorescence, higher = more signal.
Assay [6] is described as follows: small-molecule microarray binders of probe aWnt5a, primary screen, biochemical, biotinylated probe, 635/667 nm fluorescence (AID 1113).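 Further: score merges 667 nm fluorescence intensity with signal-to-noise per printed feature.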 The note with it: higher = more signal.
A short description of assay [7]: small-molecule microarray binders of probe aShh, primary screen, biochemical, biotinylated probe, 635/667 nm fluorescence (AID 1114).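 Further: probe is biotin-labelled aShh protein from a stem cell growth factor screen; measures binding of labelled protein to compounds printed on the slide; score merges feature fluorescence at 667 nm with signal-to-noise.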 The note with it: higher = more signal.
Assay [8] in a line: small-molecule microarray binders of probe aNog, primary screen, biochemical, biotinylated probe, 635/667 nm fluorescence (AID 1115).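 Further: probe is biotinylated aNog protein used at 0.15 µg/mL for 1 h at 4 C; z-score combines 667 nm fluorescence of each spot with its signal to noise.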 The note with it: higher = more signal.
Assay [9] has as its target Torsin-1A-interacting protein 1 (Homo sapiens) (UniProt Q5JTV8). Briefly: LAP1 binders from COS7 cell lysate, primary screen, small-molecule microarray, 635/667 nm fluorescence (AID 1116). The note with it: COS7-hLAP1 lysate binding, 635 nm fluorescence, higher = more signal.
The target of assay [10] is Alpha-bungarotoxin (Bungarus multicinctus) (UniProt P60615). Briefly: alpha-bungarotoxin binders on microarray, profiling panel, artefact control for SMM control protein annotation, biochemical, small-molecule microarray, Alexa647 label, 635/667 nm fluorescence (AID 1117). The note with it: alpha-BTX-A647 binding fluorescence, higher = more signal.
The target of assay [11] is Albumin (Bos taurus) (UniProt P02769). As to the kind of experiment: bovine serum albumin binders on microarray, profiling panel, artefact control for SMM control protein annotation, biochemical, small-molecule microarray, Alexa647 label, 635/667 nm fluorescence (AID 1118).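 Further: score merges 667 nm emission intensity and signal-to-noise per printed compound spot.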 The settings on record: BSA-A647 binding, fluorescence 635 nm, higher = more signal.
Assay [12] is described as follows: small-molecule microarray binders of probe aXIP, primary screen, biochemical, NeuroSMM set, 635/667 nm fluorescence (AID 1119).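 Further: probe is the protein aXip251-270 applied at 1 µg/mL to compound-printed slides; binding of probe to printed compounds measured as 667 nm fluorescence plus signal to noise.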 The settings on record: higher = more signal, called active from +8 up or from −8 down.
The nature of assay [13]: small-molecule binders of probe aNOTCH3, primary screen, biochemical, small-molecule microarray, 635/667 nm fluorescence (AID 1120).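 Further: probe is a biotin-tagged antibody raised against NOTCH3 rather than NOTCH3 protein; score merges spot fluorescence near 667 nm with spot signal to noise.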 The settings on record: higher = more signal.
A short description of assay [14]: small-molecule binders of probe aNOTCH2, primary screen, biochemical, small-molecule microarray, 635/667 nm fluorescence (AID 1121).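 Further: score merges feature fluorescence read at 667 nm with its signal to noise.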 The note with it: higher = more signal.
In assay [15] the target is Carbonic anhydrase 2 (Homo sapiens) (UniProt P00918). Briefly: CAII small-molecule binders, profiling panel, biochemical, small-molecule microarray, Alexa647-labelled CAII (AID 1122). The note with it: CAII-A647 binding fluorescence, higher = more signal.
Assay [16] is described as follows: COS7 lysate on small-molecule microarray, probe aHis, 635 nm (AID 1123).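 Further: z-score combines 667nm fluorescence intensity with signal-to-noise per printed compound spot.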 The note with it: COS7 cell lysate, fluorescence, higher = more signal.
Assay [17] can be described thus: compound binding in COS7 lysate, probe aLAP1, primary screen, cell lysate, small-molecule microarray (AID 1124).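 Further: lysate comes from COS7 cells expressing LAP1 and is applied at 0.3 µg/mL; score merges spot fluorescence near 667 nm with signal-to-noise over triplicate slides.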 The note with it: probe aLAP1, fluorescence, higher = more signal.
Assay [18] relates to Sam68 (KHDRBS1). Briefly: Sam68 small-molecule binders, primary screen, biochemical, small-molecule microarray, 635 nm fluorescence (AID 1125).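 Further: score merges 667 nm channel intensity with signal to noise over triplicate slides.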 The note with it: small-molecule microarray binding, higher = more signal.
For assay [19], the system named is Chordin-like protein 2 (CHRDL2). As to the kind of experiment: CHRDL2 small-molecule binders, primary screen, biochemical, small-molecule microarray, 635 nm fluorescence (AID 1126).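 Further: printed compound slides probed with Chrdl2 protein at 4 µg/mL for 1 h at 4 C; score merges 667 nm emission intensity with signal to noise over three replicate slides.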 The settings on record: small-molecule microarray binding, fluorescence 635 nm; higher = more signal.
In assay [20] the target is Concanavalin-A (Canavalia ensiformis) (UniProt P02866). As to the kind of experiment: ConA small-molecule binders, primary screen, artefact control for SMM control protein annotation, biochemical, small-molecule microarray, Alexa647 label, 635 nm (AID 1127).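 Further: z combines 667 nm emission intensity with signal-to-noise across three replicate slides.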 The note with it: ConA-A647 binding fluorescence, higher = more signal.

Drawing on PubChem BioAssay, this text covers composite z-score, z-score and composite Z-score for six compounds.

Active and inactive are the calls of the source.

Concanavalin-A (Canavalia ensiformis), sequence (P02866 whole entry, looked up): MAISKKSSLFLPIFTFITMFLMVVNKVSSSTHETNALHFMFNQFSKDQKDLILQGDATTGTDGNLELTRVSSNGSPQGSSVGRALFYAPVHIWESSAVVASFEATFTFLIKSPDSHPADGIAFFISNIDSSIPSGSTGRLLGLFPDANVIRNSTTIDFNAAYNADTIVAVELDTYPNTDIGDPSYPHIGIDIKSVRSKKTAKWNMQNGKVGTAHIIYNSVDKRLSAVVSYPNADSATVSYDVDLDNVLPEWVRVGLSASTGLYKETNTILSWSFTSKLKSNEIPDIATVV
Left-right determination factor 2 (Homo sapiens), sequence (O00292 whole entry, looked up): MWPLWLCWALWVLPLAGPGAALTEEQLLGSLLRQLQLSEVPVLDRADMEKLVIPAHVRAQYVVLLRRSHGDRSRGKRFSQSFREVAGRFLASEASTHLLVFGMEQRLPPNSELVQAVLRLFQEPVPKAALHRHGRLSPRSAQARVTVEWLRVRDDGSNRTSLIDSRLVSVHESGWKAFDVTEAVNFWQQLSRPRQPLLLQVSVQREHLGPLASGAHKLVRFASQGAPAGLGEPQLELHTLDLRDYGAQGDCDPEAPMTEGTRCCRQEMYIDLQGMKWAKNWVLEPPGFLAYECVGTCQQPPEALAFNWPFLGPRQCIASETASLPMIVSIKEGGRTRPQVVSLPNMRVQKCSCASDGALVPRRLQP
Torsin-1A-interacting protein 1 (Homo sapiens), sequence (Q5JTV8 whole entry, looked up): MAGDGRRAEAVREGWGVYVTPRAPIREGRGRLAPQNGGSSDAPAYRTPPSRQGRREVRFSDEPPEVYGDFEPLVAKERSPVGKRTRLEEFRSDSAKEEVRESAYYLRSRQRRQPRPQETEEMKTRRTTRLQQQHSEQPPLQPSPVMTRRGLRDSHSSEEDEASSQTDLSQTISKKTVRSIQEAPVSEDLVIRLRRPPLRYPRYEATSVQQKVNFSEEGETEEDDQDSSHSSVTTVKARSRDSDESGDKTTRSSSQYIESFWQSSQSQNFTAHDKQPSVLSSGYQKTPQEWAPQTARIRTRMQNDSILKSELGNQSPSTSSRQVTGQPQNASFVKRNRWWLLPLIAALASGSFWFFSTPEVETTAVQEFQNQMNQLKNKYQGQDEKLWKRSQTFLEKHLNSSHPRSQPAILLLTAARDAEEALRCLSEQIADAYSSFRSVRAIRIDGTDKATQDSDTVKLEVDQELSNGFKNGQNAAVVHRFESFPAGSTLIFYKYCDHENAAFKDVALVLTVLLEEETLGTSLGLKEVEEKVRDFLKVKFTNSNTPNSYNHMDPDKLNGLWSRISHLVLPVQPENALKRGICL
Albumin (Bos taurus), sequence (P02769 whole entry, looked up): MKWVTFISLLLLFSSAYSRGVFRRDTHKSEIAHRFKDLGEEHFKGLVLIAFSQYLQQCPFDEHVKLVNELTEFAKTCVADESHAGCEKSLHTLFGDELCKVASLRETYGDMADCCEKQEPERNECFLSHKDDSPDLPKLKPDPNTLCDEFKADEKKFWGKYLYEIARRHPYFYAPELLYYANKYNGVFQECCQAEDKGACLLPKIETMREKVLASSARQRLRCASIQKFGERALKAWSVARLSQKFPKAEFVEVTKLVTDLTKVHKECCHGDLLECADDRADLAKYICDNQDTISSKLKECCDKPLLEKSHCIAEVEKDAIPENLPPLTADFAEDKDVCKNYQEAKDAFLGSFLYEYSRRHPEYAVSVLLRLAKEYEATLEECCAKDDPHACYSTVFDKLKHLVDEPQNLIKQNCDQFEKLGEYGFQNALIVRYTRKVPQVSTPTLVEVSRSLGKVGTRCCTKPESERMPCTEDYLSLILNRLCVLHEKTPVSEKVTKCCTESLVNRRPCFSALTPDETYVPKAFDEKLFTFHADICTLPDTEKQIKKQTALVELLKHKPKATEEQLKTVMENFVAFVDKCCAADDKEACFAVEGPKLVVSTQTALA
Alpha-bungarotoxin (Bungarus multicinctus), sequence (P60615 whole entry, looked up): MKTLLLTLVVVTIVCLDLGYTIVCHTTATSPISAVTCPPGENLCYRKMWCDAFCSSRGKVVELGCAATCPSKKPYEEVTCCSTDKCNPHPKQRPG

`COCCOC(=O)N1C(=O)[C@@]2(c3cc(C#CCCO)ccc31)[C@H](c1ccc(OCCO)cc1)N1[C@H](c3ccccc3)[C@H](c3ccccc3)OC(=O)[C@H]1[C@@H]2C(N)=O`: the composite z-score in assay [1] was 1.44; in assay [3], 0.606; in [4], 0.852; in assay [5], 0.278; in assay [6], 0.0136; in assay [7], 0.171. Further, the composite z-score is 0.226 in assay [8]; 0.918 in [9]; 0.338 in [10]; 0.482 in assay [11]; -0.0117 in assay [13]; -0.0567 in assay [14]. Further, the composite z-score in assay [15] is 0.588; in assay [16] it was 1.93; in [17], -0.591; in assay [18], 1.29; in [19] it was 0.437; in [20], 1.17. The compound also gave a z-score in assay [2] of -1.13. The composite Z-score in [12] was 0.606 (inactive).

As for `COC(=O)[C@]1(Cc2ccccc2)N=C(c2ccc(OCCCO)cc2)O[C@@H]1c1ccccc1N=[N+]=[N-]`, the composite z-score in assay [1] is 1.33; in assay [3], 0.123; in [4], 0.39; in assay [5], 0.245; in assay [6] it was -0.0236; in assay [7], -0.0709. For the same compound, the composite z-score was -0.595 in [8]; -0.279 in assay [9]; 0.0359 in assay [10]; 0.165 in [11]; -0.0391 in assay [13]; -0.122 in [14]. Besides, the composite z-score in [15] is 0.279; in assay [16] it was 1.59; in [17], 0.209; in [18], 0.3; in assay [19], 0.315; in assay [20] it was 0.666. The z-score in assay [2] is -3.25. In addition, the composite Z-score in [12] is -0.181 (inactive).

`CC(C)Cc1ccc(CN2CC[C@@H](N)C2)cc1`: the composite z-score is -2.06 in assay [1]; -0.669 in [3]; -0.387 in [4]; 0.36 in assay [5]; -0.274 in [6]; -0.147 in [7]. For the same compound, the composite z-score is 0.023 in [8]; -1.24 in assay [9]; -0.118 in assay [10]; -0.275 in assay [11]; -0.152 in [13]; -0.205 in [14]. Moreover, the composite z-score in assay [15] is -0.501; in assay [16] it was -0.304; in assay [17], -0.485; in [18], -1.62; in assay [19], -0.629; in assay [20], -0.732. In [2], this compound had a z-score of -4.41. Besides, the composite Z-score in assay [12] is -0.536 (inactive).

Regarding `NC(=O)[C@@H]1[C@H]2C(=O)O[C@H](c3ccccc3)[C@H](c3ccccc3)N2[C@H](c2ccc(OCCO)cc2)[C@@]12C(=O)Nc1ccc(C#CC3=CCCCC3)cc12`, the composite z-score is 1.36 in assay [1]; 0.759 in assay [3]; 0.658 in assay [4]; -0.223 in [5]; 0.0182 in [6]; 0.031 in assay [7]. The composite z-score in assay [8] was 0.0415; in assay [9] it was 1.06; in assay [10], 0.711; in assay [11], 0.768; in [13] it was -0.0665; in assay [14], 0.0086. For the same compound, the composite z-score stood at 0.647 in assay [15]; 0.558 in assay [16]; 0.0971 in assay [17]; 1.32 in [18]; 0.463 in assay [19]; 1.09 in [20]. This compound had a z-score in [2] of -3.2. The composite Z-score in assay [12] is 2.02 (inactive).

As to `O=C1OCCC=C[C@H]2OC34C=CCN(CCN5CCOCC5)C(=O)[C@H]3N(CCCCCO)C(=O)[C@@H]4C12` (stereo not given in full), the composite z-score in [1] is 0.57; in assay [3], -0.529; in assay [4], 0.667; in [5], -0.836; in [6] it was -0.147; in assay [7], -0.237. Moreover, the composite z-score was -0.103 in [8]; 2.24 in [9]; 1.88 in assay [10]; 0.953 in assay [11]; -0.152 in assay [13]; -0.203 in assay [14]. Further, the composite z-score in [15] was 0.848; in assay [16], 2.4; in assay [17], 1.48; in assay [18], 0.913; in assay [19], 0.355; in assay [20], 0.935. The compound further came in with a z-score in assay [2] of 0.305. The composite Z-score in assay [12] is -0.88 (inactive).

For the compound `[N-]=[N+]=Nc1ccccc1C[C@]1(C(=O)N2CCCCC2)COC(c2ccc(OCCCO)cc2)=N1`, the composite z-score in [1] is 1.44; in assay [3] it was -0.241; in [4], 1.35; in assay [5] it was 0.234; in [6], 0.117; in [7], -0.217. Moreover, the composite z-score in assay [8] is -0.673; in assay [9], 1.03; in assay [10], 0.465; in [11], 0.715; in assay [13], 0.176; in assay [14], -0.124. The composite z-score in [15] was 0.613; in assay [16] it was 2.74; in [17], 0.236; in assay [18], 1.28; in assay [19], -0.217; in assay [20], 0.345. This compound registered a z-score in assay [2] of -2.43. Moreover, the composite Z-score in assay [12] was -0.218 (inactive).
